In PubChem BioAssay (NCI):
About 79,000 compounds went through this panel and 15% of them were active in at least one assay; those are over-represented in the sample as a whole. The source made the active and inactive calls. Cut-off read from the data, not from the text of the source: active = growth inhibition above about 70%; inactive = the rest.

What was measured:
[1] = NCI Yeast Anticancer Drug Screen. Data for the mec2-1 strain (AID 157); conditions: S. cerevisiae mec2-1 strain, active compounds read high
Summary of the method: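 Mutant yeast (mec2-1) grown with compound; growth inhibition relative to vehicle control reported.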

[2] = NCI Yeast Anticancer Drug Screen. Data for the rad14 strain (AID 159);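 note: 0% = growth of vehicle-treated control cultures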; conditions: S. cerevisiae rad14 strain growth inhibition, active compounds read high
Summary of the method: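 Screen for anticancer potential: a yeast strain altered in DNA damage repair is grown with compound, and reduced growth is quantified against vehicle controls.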

[3] = NCI Yeast Anticancer Drug Screen. Data for the sgs1 mgt1 strain (AID 161);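 note: 0% = growth of cultures given vehicle only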; conditions: S. cerevisiae sgs1 mgt1 strain, active compounds read high
Summary of the method: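 Growth of a repair-deficient yeast mutant was monitored after compound treatment and expressed as inhibition relative to vehicle-treated cultures.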

[4] = NCI Yeast Anticancer Drug Screen. Data for the CLN2oe strain (AID 163);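 note: 0% = growth of vehicle-only control cultures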; conditions: S. cerevisiae CLN2oe strain, active compounds read high
Summary of the method: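 Compounds are applied to yeast harbouring a defined cell-cycle control change; reduced growth compared with vehicle-treated controls gives the value.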

[5] = NCI Yeast Anticancer Drug Screen. Data for the cln2 rad14 strain (AID 165);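 note: 0% = growth equal to vehicle treated cultures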; conditions: S. cerevisiae cln2 rad14 strain, active compounds read high
Summary of the method: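 Readout is yeast growth inhibition versus vehicle-treated controls, using a strain with cln2 and rad14 alterations exposed to compound.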

[6] = NCI Yeast Anticancer Drug Screen. Data for the bub3 strain (AID 167); conditions: S. cerevisiae bub3 mutant strain, active compounds read high
Summary of the method: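 Screening used yeast with an engineered genetic alteration affecting cell cycle control. Compound-exposed cultures were compared with vehicle cultures, and reduced growth was taken as inhibition.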

[7] = NCI Yeast Anticancer Drug Screen. Data for the wt2 strain (AID 169);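 note: 0% = growth of vehicle-treated yeast cultures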; conditions: S. cerevisiae wt2 strain growth inhibition, active compounds read high
Summary of the method: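 Against vehicle-treated controls, the growth of yeast exposed to each compound was compared, and the inhibition was recorded.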

[8] = NCI Yeast Anticancer Drug Screen. Data for the mlh1 strain (AID 171);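 note: 0% = growth of vehicle-treated control cultures of the same strain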; conditions: S. cerevisiae mlh1 strain growth inhibition, active compounds read high
Summary of the method: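 Measured: yeast growth. Reference: vehicle-treated controls. Organism: strain with a defined alteration affecting DNA damage repair or cell cycle control, treated with compound.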

[9] = NCI Yeast Anticancer Drug Screen. Data for the sgs1 strain (AID 173);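 note: 0% = growth of vehicle-only control cultures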; conditions: S. cerevisiae sgs1 mutant, active compounds read high
Summary of the method: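 Each compound was added to cultures of the altered yeast strain. Growth was recorded, and inhibition was derived by comparison with vehicle controls.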

[10] = NCI Yeast Anticancer Drug Screen. Data for the mlh1 rad18 strain (AID 175); conditions: S. cerevisiae mlh1 rad18 strain growth inhibition, active compounds read high
Summary of the method: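 Genetically defined yeast (DNA repair-deficient) exposed to compounds; growth inhibition determined relative to vehicle.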

[11] = NCI Yeast Anticancer Drug Screen. Data for the rad18 strain (AID 177); conditions: S. cerevisiae rad18 mutant growth inhibition, active compounds read high
Summary of the method: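 Vehicle-treated cultures served as the baseline for scoring compound-induced growth inhibition in DNA-repair-mutant yeast.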

[12] = NCI Yeast Anticancer Drug Screen. Data for the rad52 strain (AID 147);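 note: 0% = growth of vehicle-treated control cultures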; conditions: S. cerevisiae rad52 mutant growth inhibition, active compounds read high
Summary of the method: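 The repair-mutant yeast strain was incubated with compounds, then growth was read and inhibition derived relative to vehicle.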

[13] = NCI Yeast Anticancer Drug Screen. Data for the wt1 strain (AID 149);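 note: 0% = growth of vehicle-treated wt1 cultures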; conditions: S. cerevisiae wt1 strain (SPY 50644) growth inhibition, active compounds read high
Summary of the method: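 Using yeast strain wt1, compound-induced growth inhibition was determined against vehicle-treated cultures.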

[14] = NCI Yeast Anticancer Drug Screen. Data for the rad50EPP+ strain (AID 151);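 note: 0% = growth of vehicle-treated control cultures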; conditions: S. cerevisiae rad50 mutant strain, active compounds read high
Summary of the method: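 Vehicle-normalised growth inhibition; rad50EPP+ yeast strain, altered in DNA damage repair, compound-treated.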

[15] = NCI Yeast Anticancer Drug Screen. Data for the mgt1 strain (AID 153); conditions: S. cerevisiae mgt1 mutant growth inhibition, active compounds read high
Summary of the method: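 Vehicle-normalized growth inhibition is determined in mgt1 yeast, a strain selected for a defined alteration in DNA repair or cell cycle control.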

[16] = NCI Yeast Anticancer Drug Screen. Data for the rad50 strain (AID 155);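 note: 0% = growth of vehicle-only cultures of the same strain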; conditions: S. cerevisiae rad50 strain growth inhibition, active compounds read high
Summary of the method: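 Relative growth inhibition (compound vs vehicle) was measured in yeast with a defined repair-gene alteration.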

[17] = at 5.0 µM (retest, dose inferred, filed as 0.5)
[18] = at 50.0 µM (retest, dose inferred, filed as 5.0)

Measured: growth inhibition

N/C(=N\OC(=O)NC(Cl)=C(Cl)Cl)c1cc(C(F)(F)F)cc(C(F)(F)F)c1
inactive: [1]; [17] 36% | [1]; at 11.0 µM -32% | [1]; at 33.0 µM 33% | [1]; [18] 58% | [2]; at 1.2 µM -53% | [2]; at 3.7 µM -36% | [2]; at 11.0 µM -48% | [2]; at 33.0 µM 18% | [3]; [17] -1% | [4]; at 1.2 µM 25% | [4]; at 3.7 µM 11% | [4]; at 11.0 µM 7% | [4]; at 33.0 µM 66% | [5]; [17] 45% | [6]; at 1.2 µM -23% | [6]; at 3.7 µM -9% | [6]; [17] 34% | [6]; at 11.0 µM -30% | [6]; at 33.0 µM 23% | [7]; at 1.2 µM -43% | [7]; at 3.7 µM -32% | [7]; at 11.0 µM -36% | [7]; at 33.0 µM 38% | [8]; at 1.2 µM -27% | [8]; at 3.7 µM -11% | [8]; at 11.0 µM -14% | [8]; at 33.0 µM 57% | [9]; at 1.2 µM -22% | [9]; at 3.7 µM -16% | [9]; at 11.0 µM -9% | [9]; at 33.0 µM 68% | [10]; [17] 42% | [10]; [18] 67% | [11]; at 1.2 µM -20% | [11]; at 3.7 µM -21% | [11]; at 11.0 µM -2%
active: [1]; at 50.0 µM 89.3% | [1]; at 100.0 µM 95% | [2]; at 100.0 µM 96% | [3]; [18] 95% | [3]; at 50.0 µM 89.4% | [4]; at 100.0 µM 98% | [5]; [18] 94% | [5]; at 50.0 µM 89% | [6]; [18] 91% | [6]; at 50.0 µM 89.9% | [6]; at 100.0 µM 96% | [7]; at 100.0 µM 96% | [8]; at 100.0 µM 97% | [9]; at 100.0 µM 97% | [10]; at 50.0 µM 88% | [11]; at 33.0 µM 72% | [11]; at 100.0 µM 97%

CC(=O)OCC(=O)C1(O)CCC2C3CCC4CCCCC4(C)C3CCC21C (centres undefined)
active: [12]; at 100.0 µM 83% | [13]; at 100.0 µM 77% | [15]; at 100.0 µM 88% | [16]; [18] 78% | [16]; at 50.0 µM 83.2% | [16]; at 100.0 µM 87% | [1]; [18] 84% | [1]; at 100.0 µM 81% | [2]; at 100.0 µM 86% | [3]; at 50.0 µM 70.5% | [4]; at 100.0 µM 82% | [5]; [18] 75% | [5]; at 50.0 µM 76% | [6]; [18] 74% | [6]; at 50.0 µM 76% | [6]; at 100.0 µM 82% | [7]; at 100.0 µM 74% | [9]; at 100.0 µM 79% | [10]; [18] 80% | [10]; at 50.0 µM 70.8% | [11]; at 100.0 µM 92%
inactive: [12]; at 1.2 µM -52% | [12]; at 3.7 µM -27% | [12]; at 11.0 µM 21% | [12]; at 33.0 µM 55% | [13]; at 1.2 µM -20% | [13]; at 3.7 µM -14% | [13]; at 11.0 µM 7% | [13]; at 33.0 µM 50% | [14]; at 1.2 µM -9% | [14]; at 3.7 µM -16% | [14]; at 11.0 µM -40% | [14]; at 33.0 µM -22% | [14]; at 100.0 µM -25% | [15]; at 1.2 µM 3% | [15]; at 3.7 µM 3% | [15]; at 11.0 µM 34% | [15]; at 33.0 µM 57% | [16]; at 1.2 µM 13% | [16]; at 3.7 µM -25% | [16]; [17] 59% | [16]; at 11.0 µM 13% | [16]; at 33.0 µM 53% | [1]; at 1.2 µM -3% | [1]; at 3.7 µM -10% | [1]; [17] 64% | [1]; at 11.0 µM 14% | [1]; at 33.0 µM 41% | [1]; at 50.0 µM 61.5% | [2]; at 1.2 µM -31% | [2]; at 3.7 µM -17% | [2]; at 11.0 µM 8% | [2]; at 33.0 µM 60% | [3]; [17] -11% | [3]; [18] 60% | [4]; at 1.2 µM 10% | [4]; at 3.7 µM 23% | [4]; at 11.0 µM 34% | [4]; at 33.0 µM 60% | [5]; [17] 35% | [6]; at 1.2 µM -24% | [6]; at 3.7 µM -13% | [6]; [17] 56% | [6]; at 11.0 µM 26% | [6]; at 33.0 µM 46% | [7]; at 1.2 µM -50% | [7]; at 3.7 µM -54% | [7]; at 11.0 µM -17% | [7]; at 33.0 µM 27% | [9]; at 1.2 µM -16% | [9]; at 3.7 µM -16% | [9]; at 11.0 µM 14% | [9]; at 33.0 µM 38% | [10]; [17] 47% | [11]; at 1.2 µM 10% | [11]; at 3.7 µM 24% | [11]; at 11.0 µM 32% | [11]; at 33.0 µM 67%

COc1ccc(O)c(/C=N\Nc2ccccc2)c1
inactive: [12]; at 1.2 µM -10% | [12]; at 3.7 µM -11% | [12]; at 11.0 µM -3% | [12]; at 33.0 µM 54% | [12]; at 100.0 µM 55% | [13]; at 1.2 µM -1% | [13]; at 3.7 µM 5% | [13]; at 11.0 µM 11% | [13]; at 33.0 µM 12% | [13]; at 100.0 µM 33% | [14]; at 1.2 µM -8% | [14]; at 3.7 µM -18% | [14]; at 11.0 µM 13% | [14]; at 33.0 µM 50% | [15]; at 1.2 µM -6% | [15]; at 3.7 µM -7% | [15]; at 11.0 µM -6% | [15]; at 33.0 µM -6% | [15]; at 100.0 µM 36% | [16]; at 1.2 µM -14% | [16]; at 3.7 µM -9% | [16]; [17] -124% | [16]; at 11.0 µM -4% | [16]; at 33.0 µM 25% | [1]; at 1.2 µM -6% | [1]; at 3.7 µM -5% | [1]; [17] -52% | [1]; at 11.0 µM -5% | [1]; at 33.0 µM -5% | [1]; [18] -12% | [1]; at 100.0 µM -2% | [2]; at 1.2 µM 0% | [2]; at 3.7 µM -1% | [2]; at 11.0 µM 5% | [2]; at 33.0 µM 30% | [3]; [17] -64% | [3]; [18] -22% | [4]; at 1.2 µM -8% | [4]; at 3.7 µM -9% | [4]; at 11.0 µM -14% | [4]; at 33.0 µM -14% | [4]; at 100.0 µM 21% | [5]; [17] -61% | [5]; [18] -19% | [6]; at 1.2 µM -9% | [6]; at 3.7 µM -9% | [6]; [17] -73% | [6]; at 11.0 µM -9% | [6]; at 33.0 µM 6% | [6]; [18] -4% | [6]; at 100.0 µM 49% | [7]; at 1.2 µM 3% | [7]; at 3.7 µM 8% | [7]; at 11.0 µM 21% | [7]; at 33.0 µM 51% | [8]; at 1.2 µM -13% | [8]; at 3.7 µM -8% | [8]; at 11.0 µM -7% | [8]; at 33.0 µM -2% | [9]; at 1.2 µM -13% | [9]; at 3.7 µM -9% | [9]; at 11.0 µM 11% | [9]; at 33.0 µM 39% | [10]; [17] -132% | [10]; [18] 13% | [11]; at 1.2 µM -9% | [11]; at 3.7 µM -8% | [11]; at 11.0 µM -2% | [11]; at 33.0 µM 14% | [11]; at 100.0 µM 54%
active: [14]; at 100.0 µM 70% | [16]; [18] 71% | [16]; at 50.0 µM 99.4% | [16]; at 100.0 µM 73% | [1]; at 50.0 µM 99.3% | [2]; at 100.0 µM 94% | [3]; at 50.0 µM 98.8% | [5]; at 50.0 µM 99% | [6]; at 50.0 µM 98.9% | [7]; at 100.0 µM 96% | [8]; at 100.0 µM 74% | [9]; at 100.0 µM 94% | [10]; at 50.0 µM 98.5%
